# Assay outcomes as filed in PubChem BioAssay.
# CYP2C9 activ – human CYP2C9 activators, primary screen, biochemical, luminescence. 96,000 compounds, 1.4% hits. AID 1024, 2008. Cytochrome P450 2C9 (Homo sapiens), P11712. activation factor at 5 µM. recombinant CYP2C9, luciferin-H conversion; active compounds read high; factor 1 = untreated enzyme, 0 = blocked;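 active = activation factor of 2 or more for CYP2C9 at a 5 µM dose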;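 note: 0 = sulfaphenazole-blocked wells and 1 = vehicle-only wells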
# Target sequence (P11712 whole entry, looked up): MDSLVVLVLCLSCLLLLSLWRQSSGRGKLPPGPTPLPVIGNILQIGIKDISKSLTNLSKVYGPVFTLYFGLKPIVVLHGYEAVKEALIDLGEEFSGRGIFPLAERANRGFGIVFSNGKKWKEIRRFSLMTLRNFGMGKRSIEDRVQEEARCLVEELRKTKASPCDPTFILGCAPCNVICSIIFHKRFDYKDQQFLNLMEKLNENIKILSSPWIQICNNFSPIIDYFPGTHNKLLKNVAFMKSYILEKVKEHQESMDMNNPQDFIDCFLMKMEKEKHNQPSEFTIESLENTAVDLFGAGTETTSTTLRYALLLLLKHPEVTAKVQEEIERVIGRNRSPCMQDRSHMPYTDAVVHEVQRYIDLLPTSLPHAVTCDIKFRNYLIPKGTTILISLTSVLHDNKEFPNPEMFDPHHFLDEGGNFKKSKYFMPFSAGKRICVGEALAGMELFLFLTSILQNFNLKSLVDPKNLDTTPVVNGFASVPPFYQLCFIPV
# Cav32 inh – Cav3.2 calcium influx blockers – cell-based, Fluo-4 calcium fluorescence, FDSS, MLSMR library, primary screen. Cav3.2-expressing cells; active compounds read low. 100,000 compounds, 4% hits. B-score at 10 µM. Voltage-dependent T-type calcium channel subunit alpha-1H (Homo sapiens), O95180;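 active = single-dose well whose peak fluorescence ratio is a statistical outlier from its plate by either plate-standardised score or position-corrected B-score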
# CYP2C19 inhib – blockers of cytochrome P450 2C19 activity – biochemical, luminescence, ADME assay, primary screen. P33261. CYP2C19 Supersomes, luciferin-H EGE luminescence, 30 min. inhibition, % at 5 µM. 96,000 compounds, 21% hits;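 active = CYP2C19 inhibition above a set limit at 5 µM in the primary screen, cut at about 50% in these data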;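 note: plate controls were negative control wells for no effect and 2.5 mM tranylcypromine positive control for full effect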
# CYP2C19 act – human CYP2C19 activators, primary screen, biochemical, luminescence | activation factor at 5 µM | recombinant CYP2C19, luciferin-H EGE luminescence; active compounds read high; 0 = fully inhibited enzyme, 1 = untreated enzyme | AID 1025, 2008 | 96,000 tested, under 10 active | Cytochrome P450 2C19 (Homo sapiens), P33261;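 active = activation factor of at least 2 at 5 µM in the primary screen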;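 note: 0 = wells with 2.5 mM tranylcypromine and 1 = vehicle-only wells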
# CYP2C9 inh – blockers of cytochrome P450 2C9 activity – biochemical, luminescence, ADME assay, primary screen | CYP2C9 Supersomes, luciferin-H conversion | inhibition, % at 5 µM | 96,000 compounds, 20% hits | AID 777, 2007;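 active = blocking of liver enzyme CYP2C9 beyond about 50% at 5 µM, limit read from the data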
# An asterisk follows results filed as active; . = not tested or not shown. Sampled rows, rich in hits. Any-hit rate of the full collection: about 27%.
SMILES,CYP2C9 activ,Cav32 inh,CYP2C19 inhib,CYP2C19 act,CYP2C9 inh
O=c1cc(-c2ccncc2)oc2ccccc12,0.6,0.0723,85.6*,0.1,35.8
Cc1nc2ccc(S(=O)(=O)Nc3cc(-c4nc5cccnc5s4)ccc3C)cc2s1,.,-2.82,.,.,.
CCC1(C(=O)OC)NC(c2ccccc2OC)C2C(=O)N(C)C(=O)C21 (centres undefined),1.2,0.327,-21.7,1.2,-23.3
CC(C)OC(=O)CSc1nnc(CNc2ccc(Cl)cc2)n1Cc1ccccc1,.,-6.67*,.,.,.
O=C(NCCN1CCCCC1)c1cc(OCC(F)(F)F)ccc1OCC(F)(F)F,1,1.11,-1.0,1,0.0
O=c1ccn(-c2cccc(C(F)(F)F)c2)nc1-c1ccn(-c2cccc(Cl)c2)n1,0.5,-5.69*,27.6,0.7,52.2*
CCOC(=O)c1c(NC(=O)CN(CC)CC)sc2c1CCN(C(=O)OCC)C2,0.5,-1.13,24.7,0.8,49.0
CC(C)c1ccc(OCC(O)CN2CCN(c3ccccc3)CC2)cc1 (centres undefined),0.9,-3.05,34.8,0.7,11.5
CCOc1ccc(-n2c(=S)sc3c(=O)[nH]c(SCC(=O)NC(C)CC)nc32)cc1 (centres undefined),0.2,-2.63,10.6,0.9,78.2*
CCCC(CCC)C(=O)Nc1cccc(C(=O)O)c1,1.1,0.143,-5.6,1.1,-8.7
CCOc1ccc(OCCN2C(=O)NC(Cc3c[nH]c4ccccc34)C2=O)cc1 (centres undefined),0.2,.,68.1*,0.3,79.5*
O=C(OCC(=O)N1N=C(c2ccc(Cl)cc2)CC1c1ccco1)c1ccccc1O (centres undefined),0.1,-4.65*,16.9,0.8,87.8*
COc1cccc(NC(=O)Cc2cn(C)c3ccccc23)c1,3.8*,-4.5*,33.0,0.7,-280.6
Cc1ccc(NC(=O)CN2CCN(c3ccccn3)CC2)c(Cl)c1,0.1,0.896,54.9*,0.5,86.1*
Cc1ccc(C(=O)NC(C)c2ccccc2)o1 (centres undefined),.,0.17,.,.,.
O=C1c2ccccc2-c2c1cccc2C(=O)N1CCCCC1,.,0.309,.,.,.
O=C(c1ccc(Cl)c(F)c1F)N1CCCC1,1,.,14.1,0.9,-0.6
Cc1cc(C)n(C(=O)c2ccc(S(=O)(=O)N3CCOCC3)cc2)n1,0.5,0.533,-12.0,1.1,53.1*
C/C(=N\OC(=O)c1ccc(F)cc1)c1nccs1,0.6,-0.912,9.7,0.9,43.7
N#Cc1cc2c(nc1SCc1cccnc1)CCC2,0.8,0.438,86.6*,0.1,22.9
Cc1sc2c(c1C)c(=O)n(-c1cccc(C(F)(F)F)c1)c(=O)n2CC(=O)NCc1ccco1,0.9,-0.38,9.6,0.9,8.4
CCOC(=O)C1CCCN(S(=O)(=O)c2ccc(C)cc2)C1 (centres undefined),.,1.18,.,.,.
COc1ccc(NC(=O)N(CCCN2CCOCC2)Cc2cccnc2)c(OC)c1,.,0.357,.,.,.
COC(=O)CCN(C(=O)c1ccc(OC(C)=O)cc1)c1ccccn1,1.1,-0.597,-16.3,1.2,-13.4
CCCc1cc(C(=O)N(C2CCCCC2)C2CCCCC2)no1,0.2,-2.27,63.7*,0.4,81.1*
SMILES,CYP2C9 activ,Cav32 inh,CYP2C19 inhib,CYP2C19 act,CYP2C9 inh
Cc1c(CNC(=O)c2cnn3c2NC(c2ccc(Br)cc2)CC3C(F)(F)F)cnn1C (centres undefined),0.3,-0.467,45.7,0.5,66.8*
Cc1cccc(N2CCN(C(=O)C3CCN(S(=O)(=O)c4cccc5cccnc45)CC3)CC2C)c1 (centres undefined),1.3,.,85.2*,0.1,-31.5
CCOC(=O)N1CCC(Nc2ccc3nnc(-c4ccccc4)n3n2)CC1,0.1,2.69*,96.3*,0,92.9*
N#Cc1c(C(F)(F)F)cc(C2CC2)[nH]c1=O,1.1,-0.678,-1.2,1,-14.0
Cn1cnnc1SC(C(=O)c1ccccc1)c1ccccc1 (centres undefined),1,-0.54,81.1*,0.2,-4.5
CCOC(=O)C1=C(c2ccccc2)NC(SCC(=O)NC2CCCCC2)=C(C#N)C1c1ccco1 (centres undefined),0.4,-0.829,29.5,0.7,61.0*
CN1C(=O)C2(C(C#N)=C(N)Oc3n[nH]c(-c4ccc(Cl)cc4)c32)c2ccccc21 (centres undefined),0.7,0.686,28.8,0.7,29.8
CCn1cc(SCC(=O)NCc2ccc3c(c2)OCO3)c2ccccc21,0.8,-3.89*,96.7*,0,23.3
CCOC(=O)C1=C(C)NC2=C(C(=O)CC(c3ccc(OC)c(OC)c3)C2)C1c1ccc(C)o1 (centres undefined),0.4,.,18.9,0.8,58.7*
O=C(COc1ccc2ccccc2c1)Nc1ccc(S(=O)(=O)N2CCCCCC2)cc1,.,-0.897,.,.,.
CSc1nc2sc(-c3ccccc3)cc2c(=O)n1N,0.2,.,69.0*,0.3,77.6*
COc1cc(NC(=O)C2CCCN2S(=O)(=O)c2ccc3c(c2)CCC(=O)N3)cc(OC)c1 (centres undefined),0.4,1.16,13.9,0.9,60.2*
CC1CC(N(C(=O)c2ccc(Cl)cc2)c2ccccc2)c2ccccc2N1C(=O)c1ccco1 (centres undefined),0,-5.74*,91.2*,0.1,97.0*
O=C(OCCN1CCCC1=O)c1cncc(Br)c1,1.1,1.64,-0.5,1,-7.2
COCCn1c(COc2ccc(OC)cc2)nc2ccccc21,0.7,.,92.0*,0.1,35.0
COc1cccc2c1N1C(=O)c3c(C(=O)O)cccc3C1CC2(C)C (centres undefined),0.3,0.0333,-2.2,1,70.2*
Cn1c(SCc2nc(-c3ccccc3)no2)nnc1-c1ccco1,0.9,0.683,30.0,0.7,13.5
Cn1c(=O)c2c(n(C)c1=O)=NC1(CCCCC1)ON=2,0.9,0.0471,22.8,0.8,14.1
O=C(COc1ccc2ccccc2c1)Nc1cccc2cccnc12,1.6,-1.35,3.4,1,-55.1
CCN(CC)C(=O)CSc1nnc(CCN)o1,0.5,0.503,47.7,0.5,53.3*
Cc1ccc(NC(=O)/C(=C\c2ccc3c(c2)OCO3)NC(=O)c2ccco2)cc1,0.2,0.617,10.1,0.9,83.8*
CCOC(=O)CN1C(=O)N[C@@H](c2cccc(C(F)(F)F)c2)C(C(=O)OC)=C1C,.,0.376,.,.,.
